Values joined by “and” are separate entries in the source; they are usually repeats but may differ in a detail not shown here. Equal values may be shown once. The campaign covered roughly 5,500 compounds. About 2,000 (36%) were called active. About 18% were inconclusive and are not listed. Cut-off read from the data, not from the text of the source: active = normalized growth mostly below about 0.91 (no sharp cut-off); inconclusive = no clear call, values can overlap the other calls; inactive = mostly above about 0.92. The list shows a part of the results.
Experiment: chemical genetic growth profiling, strain panel (AID 1159580);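 note: tested at 20 µM; growth read once vehicle control cultures reached saturation at 30 °C; 1 = growth at the plate median or of vehicle wells; lower values mean less growth of the strain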
Conditions: S. cerevisiae deletion strains, growth OD

Measured: normalized growth

CN(C)CCOC(=O)C(c1ccccc1)C1(O)CCCC1 (stereo not drawn)
inactive: locus YAL013W, strain DEP1, hits give low values 1.01 | locus YAL021C, strain ccr4, hits give low values 0.987 | locus YAL026C, strain drs2, hits give low values 1.03 | locus YAL030W, strain snc1, hits give low values 0.99 | locus YBL061C, strain skt5, hits give low values 0.995 | locus YBR009C, strain hhf1, hits give low values 1 | locus YBR021W, strain FUR4, hits give low values 0.991 | locus YBR023C, strain chs3, hits give low values 1 | locus YBR171W, strain sec66, hits give low values 0.97 | locus YBR229C, strain ROT2, hits give low values 0.998 | locus YBR231C, strain swc5, hits give low values 0.972 | locus YBR279W, strain paf1, hits give low values 0.992 | locus YCL011C, strain gbp2, hits give low values 1.01 | locus YCL016C, strain dcc1, hits give low values 1.03 | locus YCL029C, strain bik1, hits give low values 1.02 | locus YCL061C, strain MRC1, hits give low values 0.993 | locus YCL069W, strain vba3, hits give low values 0.991 | locus YCR088W, strain abp1, hits give low values 0.981 | locus YDL005C, strain med2, hits give low values 0.991 | locus YDL035C, strain GPR1, hits give low values 1.01 | locus YDL040C, strain nat1, hits give low values 0.974 | locus YDL074C, strain BRE1, hits give low values 1.02 | locus YDL101C, strain DUN1, hits give low values 0.998 | locus YDL185W, strain tfp1, hits give low values 1.01 | locus YDL192W, strain arf1, hits give low values 1.02 | locus YDR001C, strain nth1, hits give low values 0.963 | locus YDR069C, strain doa4, hits give low values 0.99 | locus YDR101C, strain arx1, hits give low values 1 | locus YDR137W, strain rgp1, hits give low values 1.04 | locus YDR150W, strain NUM1, hits give low values 0.998 | locus YDR159W, strain sac3, hits give low values 1.01 | locus YDR162C, strain NBP2, hits give low values 1.01 | locus YDR195W, strain ref2 0.925 | locus YDR297W, strain sur2, hits give low values 0.981 | locus YDR318W, strain mcm21, hits give low values 1.01 | locus YDR334W, strain swr1, hits give low values 0.984 | locus YDR335W, strain msn5, hits give low values 0.985 | locus YDR388W, hits give low values 1.01 | locus YDR392W, strain spt3, hits give low values 1.08 | locus YDR502C, strain sam2, hits give low values 1.02 | locus YEL003W, strain gim4, hits give low values 0.978 | locus YEL037C, strain rad23, hits give low values 0.984 | locus YEL061C, strain CIN8 (second series), hits give low values 0.984 | locus YEL061C, strain CIN8, hits give low values 1 | locus YER015W, strain faa2, hits give low values 0.999 | locus YER016W, strain bim1, hits give low values 1.01 | locus YER110C, hits give low values 1.02 | locus YER111C, strain swi4, hits give low values 0.971 | locus YER155C, strain BEM2 (second series), hits give low values 1 | locus YER155C, strain BEM2, hits give low values 0.996 | locus YER167W, strain BCK2, hits give low values 1 | locus YFR010W, strain ubp6, hits give low values 0.962 | locus YGL078C, strain dbp3, hits give low values 1.01 | locus YGL086W, strain mad1, hits give low values 1.02 | locus YGL167C, strain pmr1, hits give low values 0.974 | locus YGL173C, strain kem1, hits give low values 0.989 | locus YGL227W, strain vid30, hits give low values 0.988 | locus YGL240W, strain doc1, hits give low values 0.963 | locus YGL248W, strain PDE1, hits give low values 1.01 | locus YGL253W, strain hxk2, hits give low values 1 | locus YGR135W, strain pre9, hits give low values 1.03 | locus YGR252W, strain gcn5, hits give low values 0.964 | locus YHR013C, strain ard1, hits give low values 1.02 | locus YHR027C, strain rpn1, hits give low values 1.01 | locus YHR030C, strain SLT2, hits give low values 1 and 0.988 | locus YHR079C, strain IRE1 (second series), hits give low values 1.01 | locus YHR079C, strain IRE1, hits give low values 1 | locus YHR094C, strain hxt1, hits give low values 1.02 | locus YHR129C, strain ARP1, hits give low values 1 | locus YHR142W, strain chs7, hits give low values 0.985 | locus YHR200W, strain rpn10, hits give low values 1.02 | locus YIL066C, strain RNR3, hits give low values 1.01 | locus YIL073C, strain SPO22, hits give low values 1.02 | locus YIL125W, strain kgd1, hits give low values 1.01 | locus YIR030C, strain dcg1, hits give low values 1.03 | locus YJL092W, strain hpr5, hits give low values 0.981 | locus YJL095W, strain BCK1 (second series), hits give low values 0.996 | locus YJL095W, strain BCK1, hits give low values 1.02 and 0.991 | locus YJL115W, strain asf1, hits give low values 0.97 | locus YJL129C, strain trk1, hits give low values 0.96 | locus YJL134W, strain LCB3, hits give low values 1 | locus YJL154C, strain vps35, hits give low values 0.972 | locus YJL164C, strain tpk1, hits give low values 1.01 | locus YJL166W, strain qcr8, hits give low values 0.978 | locus YJL168C, strain set2, hits give low values 1.01 | locus YJL187C, strain SWE1 (second series), hits give low values 1.02 | locus YJR043C, strain POL32, hits give low values 1.01 | locus YJR066W, strain TOR1, hits give low values 0.995
